Molecules are shown by their SMILES. Among all 1,400 compounds or so, about 560 (40%) were called active.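 The calls were made as follows: active = mean inhibition over duplicate tests at 10 µM above 50%; inactive = the rest.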 The set was probably picked from earlier hits. This is one part of the list.

Experimental findings from PubChem BioAssay AID488857 (Sanford-Burnham Center for Chemical Genomics, 2010) are described below.

This assay is described as follows: ASC/caspase-1 reporter retest in S. cerevisiae at one dose, specificity check for NALP1 project (AID 488857). The following applies: S. cerevisiae ASC/Caspase-1, beta-galactosidase luminescence, 24 h; at 10 µM; hits give high values.
As for `CCC(Cc1ccccc1)NC(=O)C1CCN(S(=O)(=O)c2c(C)noc2C)CC1` (stereo unspecified), the inhibition was 28.6% (inactive).

As to `Cn1nc(NC(=O)C(C)(C)C)c2c(F)cccc21`, the inhibition was 23.4% (inactive).

On to `CCOc1ccccc1N1CCN(C(=O)CCCc2nc3ccccc3s2)CC1`, for which the inhibition is 48.7% (inactive).

Take `CC1=CC(=O)C=C(C)C1=NOS(=O)(=O)c1ccccc1`: the inhibition is 69.7% (active).

On to `O=C(CN1CCCCC1)Nc1nc(-c2ccc(F)c(F)c2)cs1`, for which the inhibition is 55.9% (active).

For the compound `CC(C)(C)c1cc(C(=O)O)n[nH]1`, the inhibition was -9.25% (inactive).

As for `CCCCN(Cc1ccccc1)C(=O)C1CCN(Cc2sccc2C)CC1`, the inhibition was 45.2% (inactive).

Consider `CCCn1nc(NC(=O)c2ccccn2)c2cc3cc(C)ccc3nc21`, for which the inhibition is 16.4% (inactive).

For the compound `CCOC(=O)c1c(NC2OC(=O)c3c2ccc(OC)c3OC)sc(C(=O)OC(C)(C)C)c1C` (stereo unspecified), the inhibition was 65.2% (active).

Consider `CCN(C(=O)COC(=O)c1cccnc1Nc1cccc(C(F)(F)F)c1)C1CCS(=O)(=O)C1` (stereo unspecified), for which the inhibition was 29.9% (inactive).

`COCC(=O)n1nc(-c2ccc(Cl)cc2)nc1NCc1ccc(F)cc1`: the inhibition was 36.2% (inactive).

Regarding `COc1cc(/C=C(\NC(C)=O)C(=O)Nc2cccc(O)c2)ccc1OC(C)=O`, the inhibition is 42% (inactive).

For the compound `Cc1ccc(S(=O)(=O)c2nc(Nc3ccccc3)sc2Cl)cc1`, the inhibition was 69.3% (active).

As to `Brc1ccc(C=Nc2ccc(Nc3ccccc3)cc2)s1`, the inhibition was 56.1% (active).

On to `COc1cc(C=O)ccc1Oc1nnnn1-c1ccccc1`, for which the inhibition was 52.9% (active).

As to `Cc1ccc(CN2CCN(/N=C/c3ccc(C(F)(F)F)cc3)CC2)c(C)c1`, the inhibition is 50.5% (active).

As to `C=C(C)C1Cc2c(C)nn(-c3ccccn3)c2C1` (stereo unspecified), the inhibition is 36.1% (inactive).

Consider `CC(C)Sc1nnc([C@H](Cc2ccccc2)NC(=O)OC(C)(C)C)o1`, for which the inhibition was 41.7% (inactive).

For `COC(=O)c1ccccc1NC(=O)C1CCN(C(=O)c2cc(OC)cc(OC)c2)CC1`, the inhibition is 34.1% (inactive).

With `COc1ccc(C(=O)C2CCCN(C(=O)Cn3nc(C)cc3C)C2)cc1F` (stereo unspecified), the inhibition is 46.8% (inactive).

Regarding `CC(=O)c1ccc(NC(=O)/C=C/c2ccc(C)cc2)cc1`, the inhibition was 60.4% (active).

With `CC1CCN(Cc2ccc(-c3nn[nH]n3)cc2)CC1`, the inhibition is 39.5% (inactive).

For the compound `CCC(C(=O)OC)n1cnc2scc(-c3ccc(C)c(C)c3)c2c1=O` (stereo unspecified), the inhibition was 98.5% (active).

With `COc1ccccc1NC(=O)c1ccc(C)s1`, the inhibition is 50.4% (active).

As to `CN(CC(=O)NC(=O)NCc1ccccc1)Cc1cccc(Cl)c1Cl`, the inhibition is 43.1% (inactive).

Consider `Cc1csc(NC(=O)CCc2ccc(S(=O)(=O)N3CCOCC3)cc2)n1`, for which the inhibition is 40.8% (inactive).

For the compound `Cc1cccc(/C=N/n2c(-c3cc(-c4ccccc4)n[nH]3)n[nH]c2=S)c1`, the inhibition is 53.3% (active).

For the compound `CN1/C(=C\C(=O)Nc2ccc(Cl)cc2)C(C)(C)c2ccccc21`, the inhibition is 41.8% (inactive).

Turning to `CN1c2ccccc2-c2nc3ccccc3n2C1c1cccs1` (stereo unspecified), the inhibition is 62.9% (active).

Take `CC(OC(=O)Cc1c(F)cccc1Cl)C(=O)NCCC1=CCCCC1` (stereo unspecified): the inhibition was 46.8% (inactive).

Regarding `CC(C)(C)OC(=O)NCCCCCc1nnc(SCc2ccccc2)o1`, the inhibition was 71.4% (active).

As for `COc1ccc(/C=C\c2onc(C)c2S(=O)(=O)N2CCC(C(=O)NCc3ccco3)CC2)cc1`, the inhibition was 42% (inactive).

Consider `CC1CN(S(=O)(=O)c2ccc(C(=O)Nc3nc(-c4cc5ccccc5o4)cs3)cc2)CC(C)O1` (stereo unspecified), for which the inhibition was 32.9% (inactive).

For `Cc1ccc(CN(C(=O)CNC(=O)c2cccs2)C(C(=O)NCC2CCCO2)c2ccccc2)cc1` (stereo unspecified), the inhibition is 38.1% (inactive).

Consider `Cc1ccc(NC2(C#N)C(=O)Nc3ccccc32)cc1` (stereo unspecified), for which the inhibition is 38.2% (inactive).

Take `NC(=S)N/N=C/c1coc2c(ccc3ccccc32)c1=O`: the inhibition was 58% (active).

On to `CCOc1ccc(NC(=O)c2cc3c(C)nc4ccccc4c3o2)cc1`, for which the inhibition was 33.2% (inactive).

Turning to `Cc1cc(C)c(NC(=O)/C(=C/c2ccccc2)c2ccccc2)c(C)c1`, the inhibition is 31.6% (inactive).

`CCCCCOc1ccc(Br)cc1CSC(=N)N`: the inhibition was 59% (active).

In the case of `O=[N+]([O-])c1ccc(N2CCN(c3ccc(Cl)nn3)CC2)c(Cl)c1`, the inhibition is 47.7% (inactive).

Consider `CSc1nc(C)cc(OCCO)n1`, for which the inhibition was 40.9% (inactive).

Consider `CC(C)NC(=O)/C(C#N)=C/c1cccc(NC(=O)c2ccccc2Cl)c1`, for which the inhibition was 63.5% (active).

For `Oc1c(Br)cc(Br)cc1C=Nc1cccnc1`, the inhibition is 54.1% (active).

For the compound `O=C(c1cccc([N+](=O)[O-])c1)n1nc(-c2ccccc2)nc1NCc1ccccc1`, the inhibition was 49.2% (inactive).

Consider `COc1cc(-c2nc(C(F)(F)F)c(OC)o2)cc(OC)c1OC`, for which the inhibition was 44.9% (inactive).

In the case of `COC(=O)CSC1=C(C#N)C(=O)NC(c2ccccc2)S1` (stereo unspecified), the inhibition was 39.5% (inactive).

For `COc1cccc(C(=O)N2CCCC(c3nc(-c4cccs4)no3)C2)c1` (stereo unspecified), the inhibition is 22.3% (inactive).

Turning to `COCC(=O)OCC(=O)Nc1cc(C(C)(C)C)nn1-c1ccccc1`, the inhibition was 21.4% (inactive).

In the case of `CCCCCCOc1ccc(N2C(=O)CC(N3CCC(C(=O)OCC)CC3)C2=O)cc1` (stereo unspecified), the inhibition is 45.4% (inactive).

Turning to `CC(CCc1ccccc1)NC(=O)c1cc2sccc2n1C` (stereo unspecified), the inhibition was 52% (active).

With `COc1ccc(C(CCNCc2ccccc2F)c2ccc(F)cc2)cc1` (stereo unspecified), the inhibition is 45.1% (inactive).

`O=C(CCNC(=O)c1ccccc1Cl)Nc1ccc2c(c1)OCO2`: the inhibition is 34.6% (inactive).

As for `Cc1ccc(C(=O)O)cc1N=Cc1cc(Br)cc(Br)c1O`, the inhibition was 83.5% (active).

With `CN(C)c1ccc(N/C=C/C(=O)c2ccccc2)cc1`, the inhibition was 62.9% (active).

On to `COc1ccccc1C(=O)Nc1ccc(OCc2nnc3c4ccccc4c(C)nn23)cc1`, for which the inhibition is 45.4% (inactive).

Consider `CCCCCCCCCCOC(=O)Cn1c(COc2ccc(Cl)cc2)[n+](C)c2ccccc21`, for which the inhibition was 29.6% (inactive).

Consider `CNc1ccc(/C=C/C(=O)c2ccc3c(c2)OCCO3)cc1[N+](=O)[O-]`, for which the inhibition was 66.7% (active).

On to `CCSc1nnc(NC(=O)c2ccccc2)s1`, for which the inhibition was 85.4% (active).

Take `O=C(Nc1ccc(Cl)cc1)C1=Cc2ccccc2OC1`: the inhibition was 65.8% (active).

Take `CCN1/C(=C\c2ccc3ccccc3[n+]2CC)Sc2cc(C)ccc21`: the inhibition was 100% (active).

With `NCCS`, the inhibition is 58.8% (active).

Turning to `O=C1C=CC(=O)N1CCCCCCN1C(=O)C=CC1=O`, the inhibition is 73.7% (active).

With `O=C(Cn1nnc2ccccc21)OCC(=O)c1ccc(Cl)cc1`, the inhibition is 39.8% (inactive).

In the case of `CCCNC(=O)c1cc2c3ccccc3n(C)c2s1`, the inhibition was 74.2% (active).

Take `CC(C)C(=O)N(Cc1ccccc1)c1ccccn1`: the inhibition was 21.7% (inactive).

Consider `Cc1cc(Br)ccc1OCCCCN1CCC(C)CC1`, for which the inhibition was 60.4% (active).

For `CC(C)OC(=O)COc1ccc(-c2ccccc2)cc1`, the inhibition was 47.1% (inactive).

On to `CC(C)Oc1ccc(Cc2cnc(N)nc2N)cc1`, for which the inhibition is 48% (inactive).

For `O=C1c2ccccc2C(=O)c2c1ncn2-c1ccccc1`, the inhibition is 45.6% (inactive).

As to `COc1ccccc1N1CCN(C(=O)CSc2ncnc3scc(-c4ccccc4)c23)CC1`, the inhibition was 44.1% (inactive).

Regarding `CCCCCCNc1nc(NCc2ccco2)nc(OCC)n1`, the inhibition is 56.7% (active).

As to `Cn1c(N)c(C(=O)COC(=O)C2(c3ccc(Cl)cc3)CCCC2)c(=O)n(C)c1=O`, the inhibition is 26.6% (inactive).

Turning to `CCOC(=O)COc1ccc2ccccc2c1/C=C/[N+](=O)[O-]`, the inhibition is 99.9% (active).

With `CCOc1oc(-c2ccc(OC)cc2)nc1C(F)(F)F`, the inhibition was 40.6% (inactive).

`CCOc1c(Cl)cc(CNCC(C)C)cc1OC`: the inhibition is 50% (active).

With `CCCCCC(=O)Nc1ccc2oc(-c3cccnc3)nc2c1`, the inhibition is 58.5% (active).

As for `CC(C)Oc1ccc(OCCNC2CCCC2)cc1`, the inhibition was 45.6% (inactive).

Take `O=c1cc(CSc2ccc(Cl)cc2)[nH]c2[nH]n(-c3ccccc3)c(=O)c12`: the inhibition is 42.8% (inactive).

With `CCOC(=O)N1CCN(c2c(NCCOC)c(=O)c2=O)CC1`, the inhibition was 32.5% (inactive).

For the compound `Cc1ccc(NC(=O)/C=C\C(=O)NCC(=O)O)cc1C`, the inhibition was 39% (inactive).

Take `CC1CN(C(=O)Nc2ccc3c(c2)OCO3)CC(C)O1` (stereo unspecified): the inhibition is 27.1% (inactive).

As for `c1ccc(Nc2ccccn2)cc1`, the inhibition is 34.5% (inactive).

For the compound `CCN(CC)c1ccc(/C=N/OC(C)C(=O)Nc2ccc(C)cc2)cc1` (stereo unspecified), the inhibition was 53.4% (active).

For the compound `COC1=C(Nc2ccccc2)C(=O)c2ccccc2C1=O`, the inhibition is 26.2% (inactive).

Regarding `CCN(CC)C1CC(=O)N(c2cccc(C)c2)C1=O` (stereo unspecified), the inhibition was 58% (active).

`CCOCC(O)CNC(=O)c1ccc(OC2CCN(C(=O)c3cccnc3)CC2)cc1` (stereo unspecified): the inhibition is 29.2% (inactive).

As for `COC(=O)Nc1sc2nc(C)cc(C)c2c1-n1cccc1`, the inhibition is 67.7% (active).

As for `CN1CCC(Oc2ccc(Sc3ccccc3)cc2)CC1`, the inhibition is 40.5% (inactive).

For the compound `Cc1n[nH]c(C)c1S(=O)(=O)N1CCN(C2CCCCC2)CC1`, the inhibition was 32.4% (inactive).

With `COc1cccc(CNc2ccc3c(c2)CCC3)c1`, the inhibition is 30.4% (inactive).

For `COC(=O)CCn1nnc(-c2ccc(C(C)C)cc2)n1`, the inhibition is 41.2% (inactive).

Take `CCOC(=O)c1cc(-c2ccccc2)n(CC(=O)Nc2ccc(OC)c(OC)c2)c1C`: the inhibition was 37.5% (inactive).

In the case of `O=C(COC(=O)C1(c2ccccc2F)CCCC1)N1CCOCC1`, the inhibition is 27.1% (inactive).

For `CC(C)(C)c1nnc(N/N=C/c2cc(Br)ccc2O)n(N)c1=O`, the inhibition is 86.8% (active).

`C/C(=C(\C#N)C(=O)NCc1ccccc1)N(C)C`: the inhibition was 34.8% (inactive).

Consider `CNc1nc(SCc2ccc(C)cc2)nc2c1CCCC2`, for which the inhibition is 98.4% (active).

For the compound `O=C1C=CC(=O)N1c1ccc(N2CCCCC2)cc1`, the inhibition is 68.2% (active).

Consider `N/C(Cc1cccs1)=N\OC(=O)COc1ccccc1Cl`, for which the inhibition was 59.1% (active).

For the compound `Cc1ccc(S(=O)(=O)N[C@@H](Cc2ccccc2)C(=O)CCl)cc1`, the inhibition was -4.2% (inactive).

In the case of `COc1ccc(CCn2c(C(C)C)nc3c(c(=O)c4ccccc4n3C)c2=O)cc1`, the inhibition is 28% (inactive).

`Cc1ccc(/C=N/Nc2ccnc3cc(Cl)ccc23)c(C)c1`: the inhibition was 55% (active).

In general, inhibition refers to the drop in the measured response relative to a control, in per cent.
